The list is not random: actives were taken first. Their share in the collection is about 8%.
PostGolgi ctrl: yeast control strain growth, post-Golgi counter-screen | efflux-deficient yeast background strain, growth absorbance A615, 16 h | inhibition, % at 10 µM | 98,000 compounds, 5% hits
PTK2B oligo ant: Pyk2 (human) oligomerization antagonism | z-score (the deposit names both 25 µM and 10 µM) | Q293 cells, Pyk2 FERM NanoBiT luminescence; stronger effect = lower value | Q14289 | 99,000 compounds, 0.83% hits;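 active means Z-score of -3 or lower, scaled per plate to the spread of control and sample wells; inactive means z-score above -3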;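 further: negative z-score means lost luminescence so less FERM oligomerization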
Target sequence (Q14289 whole entry, looked up): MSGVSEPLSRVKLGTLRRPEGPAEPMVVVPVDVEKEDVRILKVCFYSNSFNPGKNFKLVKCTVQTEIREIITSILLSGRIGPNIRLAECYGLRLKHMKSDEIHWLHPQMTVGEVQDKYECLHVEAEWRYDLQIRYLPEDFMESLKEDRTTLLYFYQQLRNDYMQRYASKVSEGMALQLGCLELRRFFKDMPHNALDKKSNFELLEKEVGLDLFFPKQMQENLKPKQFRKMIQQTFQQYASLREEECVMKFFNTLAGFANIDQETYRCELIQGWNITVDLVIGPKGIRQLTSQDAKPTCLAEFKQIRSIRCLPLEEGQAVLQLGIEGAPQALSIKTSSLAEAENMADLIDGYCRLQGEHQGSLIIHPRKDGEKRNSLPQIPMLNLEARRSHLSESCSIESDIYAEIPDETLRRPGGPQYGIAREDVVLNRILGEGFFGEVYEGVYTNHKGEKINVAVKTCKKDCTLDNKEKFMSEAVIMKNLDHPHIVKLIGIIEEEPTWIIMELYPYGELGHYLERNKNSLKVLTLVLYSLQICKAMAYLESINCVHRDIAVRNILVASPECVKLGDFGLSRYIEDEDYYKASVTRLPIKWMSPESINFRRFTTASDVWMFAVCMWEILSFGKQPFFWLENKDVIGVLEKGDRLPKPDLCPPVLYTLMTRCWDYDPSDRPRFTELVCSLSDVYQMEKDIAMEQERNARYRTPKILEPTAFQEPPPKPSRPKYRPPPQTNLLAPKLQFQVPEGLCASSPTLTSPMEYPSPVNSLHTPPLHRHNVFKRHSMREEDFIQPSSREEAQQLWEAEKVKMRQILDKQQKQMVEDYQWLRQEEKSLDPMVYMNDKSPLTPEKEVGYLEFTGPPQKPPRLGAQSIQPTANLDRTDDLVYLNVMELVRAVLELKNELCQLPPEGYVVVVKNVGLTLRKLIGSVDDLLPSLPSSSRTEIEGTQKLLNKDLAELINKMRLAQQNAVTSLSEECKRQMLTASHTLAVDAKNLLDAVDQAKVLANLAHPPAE
Cav3 T inh: blocks human Cav3.2 T-type calcium channel; O95180; Cav3.2-expressing cells, Fluo-4 calcium fluorescence FDSS; stronger effect = lower value; B-score at 10 µM; 100,000 compounds, 4% hits;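 active means single-dose well whose peak fluorescence ratio is a statistical outlier from its plate by either plate-standardised score or position-corrected B-score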
PostGolgi yeast: growth inhibition of a yeast mutant, post-Golgi transport screen; post-Golgi transport phenotypic cell assay; inhibition, % at 10 µM; 98,000 compounds, 0.9% hits;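 further: yeast cells grown in 1536-well plates; yeast grown about 18 h at 30C before absorbance read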
Of the large screens only hits and unclear results are named; the others gave an inactive call. Unless noted, no stated cut-off is given here; in the data, active means inhibition above about 30%; inactive means the rest.

Clc1ccc(COn2nnc3ccccc32)c(Cl)c1	none
O=c1[nH]c(SCc2ccccc2Cl)nc2c1cnn2-c1ccccc1	PostGolgi ctrl 41.6 (no result: PTK2B oligo ant, Cav3 T inh)
CC(C)NC(=S)Nc1ccc(Oc2ccccc2)cc1	Cav3 T inh -4.7
Cc1onc(-c2ccccc2)c1C(=O)Nc1ccncc1	none
COc1cccc(C(=O)/C=C/Nc2ccc(S(=O)(=O)Nc3cccc(C(C)=O)c3)cc2)c1	PostGolgi ctrl 42 (no result: Cav3 T inh)
Cc1csc(NC(=O)CSc2nnc(Cc3cccn3C)n2-c2ccc(F)cc2)n1	Cav3 T inh -5.8 (no result: PTK2B oligo ant)
COC(=O)C(Cc1c[nH]c2ccccc12)NC(C)=O (stereo not given)	none (no result: PostGolgi ctrl, PostGolgi yeast)
NC(=O)[C@@H]1CC2(CC(c3cccc(NC(=O)[C@H]4CCC(=O)N4)c3)=NO2)CN1C(=O)COc1ccc(Cl)cc1 (stereo not given in full)	none (no result: PostGolgi ctrl, PTK2B oligo ant, PostGolgi yeast)
O=C(Cn1c(=O)n(Cc2ccco2)c(=O)c2c3c(sc21)CCCCC3)c1ccccc1	none
CCCCCCCCc1nc(=S)[nH][nH]1	none (no result: PostGolgi ctrl, PostGolgi yeast)
O=C(CCCOc1ccccc1)N1CCN(c2ccccc2)CC1	Cav3 T inh -4.33
Cc1nn(C(C)C(=O)NCc2ccccc2Cl)c(=O)c2c1sc1ccccc12 (stereo not given)	PostGolgi ctrl 54.7
Cc1ccc(C(c2nnnn2Cc2cccs2)N2CCN(Cc3ccc4c(c3)OCO4)CC2)cc1 (stereo not given)	none
CC(C)(C)n1nnnc1CN1CCN(C(c2ccccc2)c2ccccc2)CC1	Cav3 T inh -5.4 (no result: PostGolgi ctrl, PostGolgi yeast)
COc1cc(OC)cc(C(=O)NCCn2ccc3ccccc32)c1	none (no result: PTK2B oligo ant)
CCCCN(C)S(=O)(=O)c1cc(Br)cc2c1N(C(=O)C1CC1)CC2	none
O=C(O)c1ccccc1N/N=C\c1ccnc2ccccc12	PostGolgi ctrl 31
Cn1c(-c2ccc3c(c2)OCO3)cnc1NC(=O)CCC(=O)NCCc1ccccc1	PostGolgi ctrl 34
Cc1ccc2cccc(OC(=O)c3ccc4c(c3)OCCO4)c2n1	none
Cc1cc(C)n2nc(-c3sccc3-n3cccc3)cc2n1	PostGolgi ctrl 35.1
COc1ccc(OCc2nnc3n2N=C(c2ccc(OC)cc2)CS3)cc1	PostGolgi ctrl 32.1, Cav3 T inh -7.58 (no result: PTK2B oligo ant)
COc1ccccc1N(CC(=O)Nc1cc(C)on1)S(=O)(=O)c1ccc(Cl)cc1	Cav3 T inh -2.4
COc1ccc(CC(=O)Nc2oc(-c3ccccc3)c(-c3ccccc3)c2C#N)cc1OC	PTK2B oligo ant -3.3, Cav3 T inh -5.6
O=C(OCn1cncn1)c1ccc(Cl)cc1Cl	none
COc1ccc(NS(=O)(=O)c2ccc3c(c2)n(C)c(=O)n3C)cc1	Cav3 T inh -3.8
O=[N+]([O-])c1cc(S(=O)(=O)C(F)(F)F)ccc1Sc1nc2ccccc2[nH]1	PostGolgi ctrl 70.1, Cav3 T inh -4.55
CN(C)C(=S)SCC(=O)Nc1cccc(C(F)(F)F)c1	none (no result: PostGolgi ctrl, Cav3 T inh, PostGolgi yeast)
CC(=O)Nc1ccc2c3c(cccc13)CC2	none (no result: PostGolgi ctrl, PostGolgi yeast)
O=C(C1c2ccccc2Oc2ccccc21)N1CCN(c2ccc(Cl)cc2)CC1	PostGolgi ctrl 37 (no result: Cav3 T inh)
COc1ccc(-c2ccnc3nc(N4CCN(c5ccccc5)CC4)nn23)cc1	PostGolgi ctrl 53.3
Cc1cccc(NCN2C(=O)C3C4C=CC(C4)C3C2=O)c1 (stereo not given)	PostGolgi ctrl 33
CCn1cc(Cl)c(C(=O)Nc2nc3ccccc3n2CCN2CCCCC2)n1	none (no result: PTK2B oligo ant)
CC[C@@]1(O)C(=O)OCc2c1cc1n(c2=O)Cc2cc3c(N)cccc3nc2-1	none (no result: PostGolgi ctrl, PTK2B oligo ant, PostGolgi yeast)
COc1ccc(Cl)cc1NC(=O)CSc1nnc(Cn2c(=O)sc3ccccc32)n1C	none (no result: PTK2B oligo ant)
CC(C)(C)C(=O)NCCc1nc(-c2ccccc2)no1	none (no result: PostGolgi ctrl, PTK2B oligo ant, PostGolgi yeast)
COc1cccc(CNn2c(-c3cccc(C)c3)nc3ccccc3c2=O)c1O	PostGolgi ctrl 47
Cc1cc2oc(=O)cc(CSc3nc(N)cc(N)n3)c2cc1C(C)C	none
O=[N+]([O-])c1ccc(-c2nc3ccc([N+](=O)[O-])cc3[nH]2)cc1	none
CCC(CO)n1c(SCc2cc(=O)oc3cc(C)ccc23)nc2ccccc2c1=O (stereo not given)	PostGolgi ctrl 46.6, PostGolgi yeast 41.2
CCn1c(CCC(=O)Nc2cc(F)ccc2C)nc2cc(S(=O)(=O)N(C)C)ccc21	none
Cc1cc(C)c(C(=O)CSc2n[nH]c(=O)n2C2CC2)cc1C	none
COc1ccc(Cc2nc(C(=O)Nc3ccc(F)cc3)cs2)cc1	none
C/C(=N\NC(=O)c1ccc(Br)cc1)C1C(=O)c2ccccc2C1=O	Cav3 T inh -4.2
CSc1nc2ccc(NS(=O)(=O)c3ccc(Cl)s3)cc2s1	PostGolgi ctrl 40, Cav3 T inh -5.6
CCc1nc(N)c(C#N)c(-c2ccc(O)c(OC)c2)c1C	none
CCCC(=O)N1c2ccccc2C(N(C(C)=O)c2ccccc2)CC1C (stereo not given)	none (no result: Cav3 T inh)
CC(C)C(C(=O)NCc1ccco1)N(C(=O)CNS(=O)(=O)c1ccc(Cl)cc1)C1CCCC1 (stereo not given)	Cav3 T inh -7.3
O=C(Nc1ccc(C(=O)Oc2ccccc2)c(O)c1)c1ccco1	none
COc1cc(/C=C2/SC(=O)N(Cc3ccccc3Cl)C2=O)ccc1OCc1ccncc1	none
Cn1cc(-c2nnnn2-c2cccc(C(F)(F)F)c2)c(C(F)(F)F)n1	none (no result: Cav3 T inh)
Cc1nn2c(-c3ccccc3)nnc2c2ccccc12	PostGolgi ctrl 30.8
CCCN(CCC)CCCNC(=O)c1cc2cc3ccc(OC)cc3nc2o1	PostGolgi ctrl 40
Cc1cc2c(cc1C)-c1nnnn1C(C)(C)C2	none
CCCCNC(=O)NS(=O)(=O)c1ccc(C)cc1	none (no result: PostGolgi ctrl, PTK2B oligo ant, PostGolgi yeast)
CC(C)(C)c1cnnn1-c1ccc(-c2csc(N)n2)cc1	PostGolgi ctrl 46
CCCCN=c1sc(C(=O)OC)cc(=O)n1CCCC	none
CS(=O)(=O)c1ccc(Sc2nc3ccccc3[nH]2)c([N+](=O)[O-])c1	none
CC(C)Cn1c(=O)c2ccccc2c2ccccc2c1=O	PostGolgi ctrl 33
COC(=O)Oc1ccc(/C=N/NC(=O)CN(c2ccccc2Cl)S(C)(=O)=O)cc1OC	none
CCCn1c(CN2CCCCC2C)nc2c1c(=O)n(C)c(=O)n2C (stereo not given)	PostGolgi ctrl 37.4 (no result: PTK2B oligo ant)
CC(CCc1ccccc1)NC(=O)CSc1nc(N)cc(N)n1 (stereo not given)	none
COc1ccc(NC(=O)N(C2CCCCC2)C(C)c2cccnc2)c(OC)c1 (stereo not given)	PostGolgi yeast 80.5
Cc1ccc(S(=O)(=O)c2ccc(Oc3cccc(C)c3)cc2)cc1	none
Cc1cc2c3c(c1)C1(SCC(=O)N1c1ccc(F)cc1)C(=O)N3C(C)(C)CC2C (stereo not given)	PostGolgi ctrl 33, Cav3 T inh -3.4
COCCn1nnnc1C(c1ccc(Cl)cc1)N1CCSCC1 (stereo not given)	none
C/C(CC(O)c1ccc2ccccc2n1)=N/O (stereo not given)	none
COc1ccc(-c2ccc3oc(-c4ccc(OC)cc4)c(C#CC4(O)CCCCC4)c3c2)cc1	none (no result: PostGolgi ctrl, PTK2B oligo ant, PostGolgi yeast)
Cc1cccc(COCC(Cc2ccccc2)N2CCN(C(=O)c3cc(Cl)cc(Cl)c3)CCC2=O)c1 (stereo not given)	Cav3 T inh -3.4 (no result: PostGolgi ctrl, PTK2B oligo ant, PostGolgi yeast)
COc1ccc(NC(=O)CSc2nnc(Cc3cccs3)n2-c2ccc(C)cc2)cc1	Cav3 T inh -5.3
CCOC(=O)C1=C(CSc2nc(C)cc(C)c2C#N)OC(N)=C(C#N)C1c1ccccc1 (stereo not given)	Cav3 T inh -5.46
COc1c(Cl)cc(-c2noc(C)c2C(=O)NCCc2ccc(C)cc2)cc1Cl	PostGolgi ctrl 37.3 (no result: PTK2B oligo ant)
